Measurements from the supplement of paper PMC11732987, “Enantioselective OTUD7B fragment discovery through chemoproteomics screening and high-throughput optimisation” (Communications Chemistry, 2025).

How the values were obtained:
Experiment in all cases: log2 ratio of Biotin-Ahx-Ub-VS probe labelling (fragment/DMSO); higher = less target engagement (more negative = stronger competition), active = hit call of the paper (q ≤ 0.05, log2 ratio ≤ -1)
Settings in all cases: compound concentration: 200 uM; treatment time: 3 h
[1] = biological target: T1, USP19 (UniProt O94966)
T1 sequence (whole entry): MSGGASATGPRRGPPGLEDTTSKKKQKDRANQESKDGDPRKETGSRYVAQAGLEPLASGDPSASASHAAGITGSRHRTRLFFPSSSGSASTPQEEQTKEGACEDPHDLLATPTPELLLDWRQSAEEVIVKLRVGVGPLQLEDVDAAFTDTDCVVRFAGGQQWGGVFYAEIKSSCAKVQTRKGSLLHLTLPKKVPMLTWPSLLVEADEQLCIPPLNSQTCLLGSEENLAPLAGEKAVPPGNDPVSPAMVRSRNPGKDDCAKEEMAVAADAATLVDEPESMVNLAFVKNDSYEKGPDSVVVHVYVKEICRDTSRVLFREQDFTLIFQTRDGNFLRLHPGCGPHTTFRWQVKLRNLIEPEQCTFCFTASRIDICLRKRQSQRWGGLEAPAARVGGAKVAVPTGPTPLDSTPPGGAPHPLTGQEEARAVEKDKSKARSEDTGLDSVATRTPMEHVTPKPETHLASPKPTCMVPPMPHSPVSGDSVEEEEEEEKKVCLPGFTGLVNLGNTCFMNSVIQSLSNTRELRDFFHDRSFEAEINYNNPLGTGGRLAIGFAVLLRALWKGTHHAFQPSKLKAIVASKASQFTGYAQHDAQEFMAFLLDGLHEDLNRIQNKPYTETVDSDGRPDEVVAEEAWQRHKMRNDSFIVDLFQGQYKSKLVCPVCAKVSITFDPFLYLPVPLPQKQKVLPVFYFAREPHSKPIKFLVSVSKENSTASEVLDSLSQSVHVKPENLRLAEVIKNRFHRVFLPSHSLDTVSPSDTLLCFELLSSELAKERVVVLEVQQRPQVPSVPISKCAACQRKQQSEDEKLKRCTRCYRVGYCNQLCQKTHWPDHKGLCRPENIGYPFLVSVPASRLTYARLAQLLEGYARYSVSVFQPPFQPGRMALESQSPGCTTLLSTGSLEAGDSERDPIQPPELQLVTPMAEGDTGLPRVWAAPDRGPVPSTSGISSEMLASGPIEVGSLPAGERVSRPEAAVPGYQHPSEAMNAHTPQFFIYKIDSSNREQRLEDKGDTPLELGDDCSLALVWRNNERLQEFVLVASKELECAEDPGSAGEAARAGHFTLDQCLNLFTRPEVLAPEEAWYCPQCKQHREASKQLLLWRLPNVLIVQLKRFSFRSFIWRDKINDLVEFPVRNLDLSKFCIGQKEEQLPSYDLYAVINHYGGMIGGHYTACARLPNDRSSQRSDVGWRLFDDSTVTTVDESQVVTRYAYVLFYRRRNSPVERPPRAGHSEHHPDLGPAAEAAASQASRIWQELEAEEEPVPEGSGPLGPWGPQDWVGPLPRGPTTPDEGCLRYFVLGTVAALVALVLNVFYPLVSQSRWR
Procedure, shortened: (§1)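 Each value is an average log2 ratio of fragment to vehicle, tested by unpaired t-test. The underlying Spectronaut label-free quantities were global-median-normalised, and only proteins with ≥2 unique peptides were included. Triplicate HEK293T lysate samples (495 µg) were exposed to fragment at 200 µM or vehicle for 3 h, then to Biotin-Ahx-Ub-VS at 0.5 µM final for 1 h, before NeutrAvidin enrichment of labelled DUBs, LysC and trypsin digestion, and diaPASEF LC-MS/MS.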

[2] = biological target: T2, USP22 (UniProt Q9UPT9)
T2 sequence (whole entry): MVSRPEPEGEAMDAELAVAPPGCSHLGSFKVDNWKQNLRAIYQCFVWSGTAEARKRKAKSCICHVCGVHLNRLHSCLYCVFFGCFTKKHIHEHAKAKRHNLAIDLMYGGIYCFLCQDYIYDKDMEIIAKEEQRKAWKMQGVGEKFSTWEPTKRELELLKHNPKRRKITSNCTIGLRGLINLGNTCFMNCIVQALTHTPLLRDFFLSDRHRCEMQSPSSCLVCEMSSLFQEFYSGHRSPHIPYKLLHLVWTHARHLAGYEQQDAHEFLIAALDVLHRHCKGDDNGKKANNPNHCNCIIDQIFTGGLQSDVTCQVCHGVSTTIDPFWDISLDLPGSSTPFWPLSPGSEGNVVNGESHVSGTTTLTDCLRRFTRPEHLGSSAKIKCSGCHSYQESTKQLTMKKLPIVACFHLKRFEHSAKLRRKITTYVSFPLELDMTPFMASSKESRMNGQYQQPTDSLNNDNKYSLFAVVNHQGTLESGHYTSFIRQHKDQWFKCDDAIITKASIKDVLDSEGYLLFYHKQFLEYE
Procedure, shortened: as §1

[3] = biological target: USP24 (UniProt Q9UPU5)
Chain of USP24 (Q9UPU5 whole entry): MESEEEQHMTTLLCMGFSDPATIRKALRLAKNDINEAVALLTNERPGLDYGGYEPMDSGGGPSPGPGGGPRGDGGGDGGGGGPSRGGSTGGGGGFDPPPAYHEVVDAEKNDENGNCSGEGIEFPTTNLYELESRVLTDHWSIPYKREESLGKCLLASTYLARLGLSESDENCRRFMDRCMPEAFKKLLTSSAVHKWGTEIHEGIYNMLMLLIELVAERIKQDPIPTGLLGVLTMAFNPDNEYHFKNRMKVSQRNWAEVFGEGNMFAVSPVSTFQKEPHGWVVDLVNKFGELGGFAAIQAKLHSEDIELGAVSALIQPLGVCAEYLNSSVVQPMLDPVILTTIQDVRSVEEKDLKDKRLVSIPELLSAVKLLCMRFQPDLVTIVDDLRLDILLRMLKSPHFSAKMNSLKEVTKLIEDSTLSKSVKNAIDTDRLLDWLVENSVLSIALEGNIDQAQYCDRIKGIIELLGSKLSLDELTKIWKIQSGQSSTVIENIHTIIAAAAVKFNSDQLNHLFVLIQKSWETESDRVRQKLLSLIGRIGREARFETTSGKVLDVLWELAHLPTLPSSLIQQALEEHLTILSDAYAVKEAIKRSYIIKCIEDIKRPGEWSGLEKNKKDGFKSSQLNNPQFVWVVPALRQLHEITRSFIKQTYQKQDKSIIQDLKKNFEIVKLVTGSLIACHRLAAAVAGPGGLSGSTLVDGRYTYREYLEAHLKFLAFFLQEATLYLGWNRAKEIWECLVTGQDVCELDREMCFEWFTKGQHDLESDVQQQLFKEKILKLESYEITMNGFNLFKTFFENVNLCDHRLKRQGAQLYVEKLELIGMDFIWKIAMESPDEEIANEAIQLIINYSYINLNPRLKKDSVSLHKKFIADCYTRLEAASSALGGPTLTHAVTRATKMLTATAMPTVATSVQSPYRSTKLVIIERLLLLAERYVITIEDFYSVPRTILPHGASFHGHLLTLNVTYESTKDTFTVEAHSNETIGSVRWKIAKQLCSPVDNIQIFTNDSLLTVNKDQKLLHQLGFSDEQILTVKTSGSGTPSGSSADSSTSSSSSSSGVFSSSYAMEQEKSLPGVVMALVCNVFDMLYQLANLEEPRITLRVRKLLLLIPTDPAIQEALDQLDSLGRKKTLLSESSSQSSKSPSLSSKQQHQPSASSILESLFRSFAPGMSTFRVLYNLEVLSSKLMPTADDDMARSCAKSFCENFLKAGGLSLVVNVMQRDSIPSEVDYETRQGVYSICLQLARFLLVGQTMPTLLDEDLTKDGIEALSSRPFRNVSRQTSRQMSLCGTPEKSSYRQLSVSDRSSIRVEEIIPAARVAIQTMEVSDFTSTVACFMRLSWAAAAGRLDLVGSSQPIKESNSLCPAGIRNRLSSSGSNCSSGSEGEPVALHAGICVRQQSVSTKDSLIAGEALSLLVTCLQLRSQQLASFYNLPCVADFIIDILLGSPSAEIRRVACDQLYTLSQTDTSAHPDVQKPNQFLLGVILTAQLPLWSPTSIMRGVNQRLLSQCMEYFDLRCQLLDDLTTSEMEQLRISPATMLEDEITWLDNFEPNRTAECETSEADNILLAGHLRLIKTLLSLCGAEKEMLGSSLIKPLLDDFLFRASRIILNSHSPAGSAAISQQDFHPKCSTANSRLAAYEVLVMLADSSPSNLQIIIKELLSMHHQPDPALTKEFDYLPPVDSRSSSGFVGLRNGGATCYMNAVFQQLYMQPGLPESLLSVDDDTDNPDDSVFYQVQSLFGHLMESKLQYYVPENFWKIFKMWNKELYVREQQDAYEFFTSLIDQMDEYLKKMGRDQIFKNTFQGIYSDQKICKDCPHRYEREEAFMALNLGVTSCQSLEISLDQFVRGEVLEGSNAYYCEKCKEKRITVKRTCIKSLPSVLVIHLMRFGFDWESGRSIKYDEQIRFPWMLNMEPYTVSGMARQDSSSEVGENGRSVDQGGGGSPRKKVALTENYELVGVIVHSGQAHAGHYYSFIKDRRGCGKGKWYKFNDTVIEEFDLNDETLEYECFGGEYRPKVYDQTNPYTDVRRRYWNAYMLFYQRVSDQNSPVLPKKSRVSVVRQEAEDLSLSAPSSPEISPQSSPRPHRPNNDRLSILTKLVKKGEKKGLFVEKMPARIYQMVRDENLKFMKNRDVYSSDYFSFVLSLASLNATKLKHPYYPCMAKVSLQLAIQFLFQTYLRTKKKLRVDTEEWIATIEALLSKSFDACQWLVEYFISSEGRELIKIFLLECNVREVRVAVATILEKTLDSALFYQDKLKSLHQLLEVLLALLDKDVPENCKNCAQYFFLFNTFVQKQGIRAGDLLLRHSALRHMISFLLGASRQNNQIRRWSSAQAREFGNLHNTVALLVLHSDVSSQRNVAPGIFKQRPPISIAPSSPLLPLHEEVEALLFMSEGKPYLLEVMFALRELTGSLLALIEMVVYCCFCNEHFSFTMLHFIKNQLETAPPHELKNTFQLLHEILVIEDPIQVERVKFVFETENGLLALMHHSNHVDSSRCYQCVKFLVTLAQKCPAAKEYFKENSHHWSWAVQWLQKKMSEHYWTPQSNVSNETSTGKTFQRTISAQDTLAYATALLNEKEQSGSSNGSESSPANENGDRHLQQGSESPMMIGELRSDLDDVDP
Procedure, shortened: as §1

[4] = biological target: T3, USP25 (UniProt Q9UHP3)
T3 sequence (whole entry): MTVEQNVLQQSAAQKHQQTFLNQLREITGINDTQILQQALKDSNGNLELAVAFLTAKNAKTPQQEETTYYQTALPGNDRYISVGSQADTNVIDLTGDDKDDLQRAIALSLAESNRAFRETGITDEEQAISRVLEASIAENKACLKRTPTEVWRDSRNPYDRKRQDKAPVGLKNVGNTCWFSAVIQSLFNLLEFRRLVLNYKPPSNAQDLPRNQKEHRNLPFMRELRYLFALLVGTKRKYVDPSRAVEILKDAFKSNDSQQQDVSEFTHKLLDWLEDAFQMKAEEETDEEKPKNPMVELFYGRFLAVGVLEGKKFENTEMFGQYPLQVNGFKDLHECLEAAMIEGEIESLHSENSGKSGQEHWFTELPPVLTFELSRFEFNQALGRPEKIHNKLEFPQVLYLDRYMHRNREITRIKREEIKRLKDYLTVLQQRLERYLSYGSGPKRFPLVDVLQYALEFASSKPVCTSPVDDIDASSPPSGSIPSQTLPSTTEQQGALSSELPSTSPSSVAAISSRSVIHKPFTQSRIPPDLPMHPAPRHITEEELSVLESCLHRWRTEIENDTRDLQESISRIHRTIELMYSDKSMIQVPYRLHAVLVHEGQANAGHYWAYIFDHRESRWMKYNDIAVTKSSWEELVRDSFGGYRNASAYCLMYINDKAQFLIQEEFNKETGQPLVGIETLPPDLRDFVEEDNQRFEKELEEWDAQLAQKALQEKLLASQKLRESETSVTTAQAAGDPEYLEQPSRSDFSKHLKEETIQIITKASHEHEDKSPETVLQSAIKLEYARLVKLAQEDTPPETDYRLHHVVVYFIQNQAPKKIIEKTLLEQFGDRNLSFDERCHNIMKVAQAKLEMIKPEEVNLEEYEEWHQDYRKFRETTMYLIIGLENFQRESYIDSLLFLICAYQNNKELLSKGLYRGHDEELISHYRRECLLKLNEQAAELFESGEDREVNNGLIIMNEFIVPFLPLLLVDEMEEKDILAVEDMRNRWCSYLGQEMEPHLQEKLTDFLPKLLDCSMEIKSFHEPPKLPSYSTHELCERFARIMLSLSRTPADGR
Procedure, shortened: as §1

[5] = biological target: T4, USP28 (UniProt Q96RU2)
T4 sequence (whole entry): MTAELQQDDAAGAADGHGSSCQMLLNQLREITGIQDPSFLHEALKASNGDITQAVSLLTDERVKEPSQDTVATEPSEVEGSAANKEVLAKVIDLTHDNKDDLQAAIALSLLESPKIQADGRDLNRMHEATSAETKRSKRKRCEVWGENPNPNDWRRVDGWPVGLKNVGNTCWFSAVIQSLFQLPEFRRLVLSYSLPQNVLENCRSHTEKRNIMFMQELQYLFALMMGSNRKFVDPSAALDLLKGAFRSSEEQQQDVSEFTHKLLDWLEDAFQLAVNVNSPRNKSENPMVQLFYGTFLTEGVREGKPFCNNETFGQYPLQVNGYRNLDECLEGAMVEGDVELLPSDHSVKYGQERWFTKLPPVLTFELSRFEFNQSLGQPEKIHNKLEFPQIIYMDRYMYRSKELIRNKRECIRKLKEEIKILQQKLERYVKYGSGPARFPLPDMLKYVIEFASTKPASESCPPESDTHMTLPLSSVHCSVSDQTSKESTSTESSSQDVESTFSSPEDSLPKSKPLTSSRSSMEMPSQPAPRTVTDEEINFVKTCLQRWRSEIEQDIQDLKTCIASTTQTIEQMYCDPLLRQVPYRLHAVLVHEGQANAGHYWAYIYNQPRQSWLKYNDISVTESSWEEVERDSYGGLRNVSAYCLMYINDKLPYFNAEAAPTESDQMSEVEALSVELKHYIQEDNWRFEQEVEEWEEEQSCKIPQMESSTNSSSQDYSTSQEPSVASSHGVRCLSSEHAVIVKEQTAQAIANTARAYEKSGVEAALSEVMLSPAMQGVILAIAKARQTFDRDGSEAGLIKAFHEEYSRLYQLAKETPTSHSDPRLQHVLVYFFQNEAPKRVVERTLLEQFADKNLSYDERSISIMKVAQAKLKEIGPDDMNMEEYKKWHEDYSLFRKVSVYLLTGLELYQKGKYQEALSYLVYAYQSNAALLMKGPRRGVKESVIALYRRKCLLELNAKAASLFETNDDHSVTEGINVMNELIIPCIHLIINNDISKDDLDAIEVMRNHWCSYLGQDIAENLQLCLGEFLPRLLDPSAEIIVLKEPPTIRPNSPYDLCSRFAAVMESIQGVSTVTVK
Procedure, shortened: as §1

Measured: log2 ratio of Biotin-Ahx-Ub-VS probe labelling

O=C(CCl)Nc1cc(Cl)ccc1C(=O)O
inactive: [1] -0.0222 | [2] 0.0608 | [3] -0.0569 | [4] 0.269 | [5] -0.0169
